Assays:
Assay in all cases: log2 ratio of Biotin-Ahx-Ub-VS probe labelling (fragment/DMSO); higher = less target engagement (more negative = stronger competition), active = hit call of the paper (q ≤ 0.05, log2 ratio ≤ -1)
Conditions in all cases: compound concentration: 200 uM; treatment time: 3 h
USP34 = USP34 (UniProt Q70CQ2)
Method in brief: (§1)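 HEK293T lysate, 495 µg per sample in Tris/CHAPS/IGEPAL buffer with protease inhibitors, was treated in triplicate with fragment at 200 µM or vehicle for 3 h and then with Biotin-Ahx-Ub-VS at 0.5 µM final for 1 h. Labelled DUBs were NeutrAvidin-enriched, digested with LysC and trypsin, and run by diaPASEF LC-MS/MS. Spectronaut label-free quantities were global-median-normalised, and values are average log2 fragment/vehicle ratios by unpaired t-test on proteins with ≥2 unique peptides.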

USP36 = molecular target: T1, USP36 (UniProt Q9P275)
T1 sequence (whole entry): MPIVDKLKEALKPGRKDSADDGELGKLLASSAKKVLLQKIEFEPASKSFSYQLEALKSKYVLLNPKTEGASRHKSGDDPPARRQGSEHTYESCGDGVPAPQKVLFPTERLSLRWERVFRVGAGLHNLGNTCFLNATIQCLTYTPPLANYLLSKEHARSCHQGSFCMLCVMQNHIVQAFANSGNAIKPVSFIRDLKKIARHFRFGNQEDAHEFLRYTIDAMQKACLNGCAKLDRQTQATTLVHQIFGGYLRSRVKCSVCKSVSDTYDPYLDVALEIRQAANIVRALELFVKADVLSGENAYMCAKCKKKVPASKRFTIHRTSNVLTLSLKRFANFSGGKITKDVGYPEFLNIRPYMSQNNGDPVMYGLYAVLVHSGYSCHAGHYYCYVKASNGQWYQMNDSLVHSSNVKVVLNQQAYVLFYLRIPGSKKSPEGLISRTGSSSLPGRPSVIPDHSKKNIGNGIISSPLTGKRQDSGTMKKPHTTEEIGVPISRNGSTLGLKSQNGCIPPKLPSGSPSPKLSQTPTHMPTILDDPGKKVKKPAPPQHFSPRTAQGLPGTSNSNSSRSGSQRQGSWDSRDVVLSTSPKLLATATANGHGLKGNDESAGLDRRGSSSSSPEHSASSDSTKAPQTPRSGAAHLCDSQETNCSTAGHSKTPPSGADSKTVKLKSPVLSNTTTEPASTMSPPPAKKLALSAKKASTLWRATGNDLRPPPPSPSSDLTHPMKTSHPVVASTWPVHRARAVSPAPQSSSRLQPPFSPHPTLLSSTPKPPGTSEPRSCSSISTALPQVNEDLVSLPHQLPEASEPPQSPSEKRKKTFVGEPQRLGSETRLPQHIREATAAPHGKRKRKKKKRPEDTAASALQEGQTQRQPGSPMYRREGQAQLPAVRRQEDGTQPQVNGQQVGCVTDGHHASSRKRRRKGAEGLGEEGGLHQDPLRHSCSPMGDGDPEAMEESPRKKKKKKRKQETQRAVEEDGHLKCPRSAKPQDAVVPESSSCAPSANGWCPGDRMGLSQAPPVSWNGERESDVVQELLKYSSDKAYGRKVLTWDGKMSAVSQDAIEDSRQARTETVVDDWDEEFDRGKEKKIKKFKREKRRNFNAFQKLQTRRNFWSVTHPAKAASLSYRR
Method in brief: as §1

USP38 = molecular target: T2, USP38 (UniProt Q8NB14)
T2 sequence (whole entry): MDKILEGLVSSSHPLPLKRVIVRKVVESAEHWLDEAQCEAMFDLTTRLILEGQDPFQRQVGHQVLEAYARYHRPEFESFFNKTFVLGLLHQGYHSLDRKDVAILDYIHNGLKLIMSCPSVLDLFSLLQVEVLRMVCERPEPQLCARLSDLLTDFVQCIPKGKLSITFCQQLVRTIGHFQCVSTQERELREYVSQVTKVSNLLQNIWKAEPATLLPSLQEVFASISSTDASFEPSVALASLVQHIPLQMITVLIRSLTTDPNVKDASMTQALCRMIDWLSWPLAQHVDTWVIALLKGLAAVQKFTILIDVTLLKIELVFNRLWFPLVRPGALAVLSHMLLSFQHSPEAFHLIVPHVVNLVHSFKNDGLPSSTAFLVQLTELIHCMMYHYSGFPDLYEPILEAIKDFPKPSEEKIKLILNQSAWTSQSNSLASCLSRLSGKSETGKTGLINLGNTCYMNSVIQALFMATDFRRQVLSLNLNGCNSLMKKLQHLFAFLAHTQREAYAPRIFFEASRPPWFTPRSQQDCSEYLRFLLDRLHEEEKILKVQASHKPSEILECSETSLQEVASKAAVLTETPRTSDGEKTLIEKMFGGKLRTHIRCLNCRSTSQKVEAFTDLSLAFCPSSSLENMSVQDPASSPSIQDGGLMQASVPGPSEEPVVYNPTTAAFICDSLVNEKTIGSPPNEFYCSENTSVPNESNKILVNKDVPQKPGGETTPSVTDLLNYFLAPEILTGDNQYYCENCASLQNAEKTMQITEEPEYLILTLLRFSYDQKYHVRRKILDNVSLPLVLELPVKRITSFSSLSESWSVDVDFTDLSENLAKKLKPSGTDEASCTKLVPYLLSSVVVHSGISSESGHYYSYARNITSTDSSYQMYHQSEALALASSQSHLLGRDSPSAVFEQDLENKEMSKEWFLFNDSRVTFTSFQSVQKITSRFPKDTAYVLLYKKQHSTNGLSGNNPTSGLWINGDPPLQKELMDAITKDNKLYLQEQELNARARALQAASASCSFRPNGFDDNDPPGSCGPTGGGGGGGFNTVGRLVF
Method in brief: as §1

USP39 = molecular target: T3, USP39 (UniProt Q53GS9)
T3 sequence (whole entry): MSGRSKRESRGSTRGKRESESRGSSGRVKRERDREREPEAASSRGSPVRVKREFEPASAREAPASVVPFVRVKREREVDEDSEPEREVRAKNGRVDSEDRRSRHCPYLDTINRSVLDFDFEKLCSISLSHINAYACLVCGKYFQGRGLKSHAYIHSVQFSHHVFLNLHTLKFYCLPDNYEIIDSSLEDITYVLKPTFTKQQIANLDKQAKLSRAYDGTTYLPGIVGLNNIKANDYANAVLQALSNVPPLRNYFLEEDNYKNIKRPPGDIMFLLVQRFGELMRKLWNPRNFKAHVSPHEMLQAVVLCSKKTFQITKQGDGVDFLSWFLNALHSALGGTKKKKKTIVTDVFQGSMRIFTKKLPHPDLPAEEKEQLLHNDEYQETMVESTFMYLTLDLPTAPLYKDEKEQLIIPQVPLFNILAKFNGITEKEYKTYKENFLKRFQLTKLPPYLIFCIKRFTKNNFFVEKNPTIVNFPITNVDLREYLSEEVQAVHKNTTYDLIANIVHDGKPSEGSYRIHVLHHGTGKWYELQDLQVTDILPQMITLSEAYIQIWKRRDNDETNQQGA
Method in brief: as §1

USP4 = molecular target: T4, USP4 (UniProt Q13107)
T4 sequence (whole entry): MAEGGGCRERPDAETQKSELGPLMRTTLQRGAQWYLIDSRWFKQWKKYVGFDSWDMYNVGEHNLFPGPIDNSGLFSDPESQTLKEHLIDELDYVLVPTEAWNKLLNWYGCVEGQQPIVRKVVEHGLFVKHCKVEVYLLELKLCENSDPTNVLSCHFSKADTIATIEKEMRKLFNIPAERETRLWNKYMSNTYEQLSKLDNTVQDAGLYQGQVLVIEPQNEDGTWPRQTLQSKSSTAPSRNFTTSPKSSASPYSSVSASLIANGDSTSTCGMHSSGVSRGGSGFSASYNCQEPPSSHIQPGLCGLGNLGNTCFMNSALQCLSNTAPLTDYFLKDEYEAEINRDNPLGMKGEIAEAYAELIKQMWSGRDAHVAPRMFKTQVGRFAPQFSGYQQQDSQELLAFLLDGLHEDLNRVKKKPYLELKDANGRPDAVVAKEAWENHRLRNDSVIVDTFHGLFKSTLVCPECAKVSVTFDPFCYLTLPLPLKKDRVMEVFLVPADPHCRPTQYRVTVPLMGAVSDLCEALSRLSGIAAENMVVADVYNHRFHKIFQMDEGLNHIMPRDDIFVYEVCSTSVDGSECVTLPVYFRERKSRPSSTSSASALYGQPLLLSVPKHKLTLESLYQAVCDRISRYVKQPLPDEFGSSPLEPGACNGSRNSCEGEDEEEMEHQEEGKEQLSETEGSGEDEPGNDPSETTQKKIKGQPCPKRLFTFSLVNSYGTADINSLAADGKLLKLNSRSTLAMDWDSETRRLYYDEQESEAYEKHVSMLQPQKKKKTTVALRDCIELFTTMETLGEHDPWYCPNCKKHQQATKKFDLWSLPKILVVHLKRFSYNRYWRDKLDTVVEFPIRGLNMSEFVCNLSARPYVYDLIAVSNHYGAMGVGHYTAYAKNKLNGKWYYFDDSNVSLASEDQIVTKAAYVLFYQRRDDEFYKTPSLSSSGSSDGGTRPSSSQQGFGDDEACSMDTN
Method in brief: as §1

Measured: log2 ratio of Biotin-Ahx-Ub-VS probe labelling

Chain of USP34 (Q70CQ2 whole entry, the tested form may be a part): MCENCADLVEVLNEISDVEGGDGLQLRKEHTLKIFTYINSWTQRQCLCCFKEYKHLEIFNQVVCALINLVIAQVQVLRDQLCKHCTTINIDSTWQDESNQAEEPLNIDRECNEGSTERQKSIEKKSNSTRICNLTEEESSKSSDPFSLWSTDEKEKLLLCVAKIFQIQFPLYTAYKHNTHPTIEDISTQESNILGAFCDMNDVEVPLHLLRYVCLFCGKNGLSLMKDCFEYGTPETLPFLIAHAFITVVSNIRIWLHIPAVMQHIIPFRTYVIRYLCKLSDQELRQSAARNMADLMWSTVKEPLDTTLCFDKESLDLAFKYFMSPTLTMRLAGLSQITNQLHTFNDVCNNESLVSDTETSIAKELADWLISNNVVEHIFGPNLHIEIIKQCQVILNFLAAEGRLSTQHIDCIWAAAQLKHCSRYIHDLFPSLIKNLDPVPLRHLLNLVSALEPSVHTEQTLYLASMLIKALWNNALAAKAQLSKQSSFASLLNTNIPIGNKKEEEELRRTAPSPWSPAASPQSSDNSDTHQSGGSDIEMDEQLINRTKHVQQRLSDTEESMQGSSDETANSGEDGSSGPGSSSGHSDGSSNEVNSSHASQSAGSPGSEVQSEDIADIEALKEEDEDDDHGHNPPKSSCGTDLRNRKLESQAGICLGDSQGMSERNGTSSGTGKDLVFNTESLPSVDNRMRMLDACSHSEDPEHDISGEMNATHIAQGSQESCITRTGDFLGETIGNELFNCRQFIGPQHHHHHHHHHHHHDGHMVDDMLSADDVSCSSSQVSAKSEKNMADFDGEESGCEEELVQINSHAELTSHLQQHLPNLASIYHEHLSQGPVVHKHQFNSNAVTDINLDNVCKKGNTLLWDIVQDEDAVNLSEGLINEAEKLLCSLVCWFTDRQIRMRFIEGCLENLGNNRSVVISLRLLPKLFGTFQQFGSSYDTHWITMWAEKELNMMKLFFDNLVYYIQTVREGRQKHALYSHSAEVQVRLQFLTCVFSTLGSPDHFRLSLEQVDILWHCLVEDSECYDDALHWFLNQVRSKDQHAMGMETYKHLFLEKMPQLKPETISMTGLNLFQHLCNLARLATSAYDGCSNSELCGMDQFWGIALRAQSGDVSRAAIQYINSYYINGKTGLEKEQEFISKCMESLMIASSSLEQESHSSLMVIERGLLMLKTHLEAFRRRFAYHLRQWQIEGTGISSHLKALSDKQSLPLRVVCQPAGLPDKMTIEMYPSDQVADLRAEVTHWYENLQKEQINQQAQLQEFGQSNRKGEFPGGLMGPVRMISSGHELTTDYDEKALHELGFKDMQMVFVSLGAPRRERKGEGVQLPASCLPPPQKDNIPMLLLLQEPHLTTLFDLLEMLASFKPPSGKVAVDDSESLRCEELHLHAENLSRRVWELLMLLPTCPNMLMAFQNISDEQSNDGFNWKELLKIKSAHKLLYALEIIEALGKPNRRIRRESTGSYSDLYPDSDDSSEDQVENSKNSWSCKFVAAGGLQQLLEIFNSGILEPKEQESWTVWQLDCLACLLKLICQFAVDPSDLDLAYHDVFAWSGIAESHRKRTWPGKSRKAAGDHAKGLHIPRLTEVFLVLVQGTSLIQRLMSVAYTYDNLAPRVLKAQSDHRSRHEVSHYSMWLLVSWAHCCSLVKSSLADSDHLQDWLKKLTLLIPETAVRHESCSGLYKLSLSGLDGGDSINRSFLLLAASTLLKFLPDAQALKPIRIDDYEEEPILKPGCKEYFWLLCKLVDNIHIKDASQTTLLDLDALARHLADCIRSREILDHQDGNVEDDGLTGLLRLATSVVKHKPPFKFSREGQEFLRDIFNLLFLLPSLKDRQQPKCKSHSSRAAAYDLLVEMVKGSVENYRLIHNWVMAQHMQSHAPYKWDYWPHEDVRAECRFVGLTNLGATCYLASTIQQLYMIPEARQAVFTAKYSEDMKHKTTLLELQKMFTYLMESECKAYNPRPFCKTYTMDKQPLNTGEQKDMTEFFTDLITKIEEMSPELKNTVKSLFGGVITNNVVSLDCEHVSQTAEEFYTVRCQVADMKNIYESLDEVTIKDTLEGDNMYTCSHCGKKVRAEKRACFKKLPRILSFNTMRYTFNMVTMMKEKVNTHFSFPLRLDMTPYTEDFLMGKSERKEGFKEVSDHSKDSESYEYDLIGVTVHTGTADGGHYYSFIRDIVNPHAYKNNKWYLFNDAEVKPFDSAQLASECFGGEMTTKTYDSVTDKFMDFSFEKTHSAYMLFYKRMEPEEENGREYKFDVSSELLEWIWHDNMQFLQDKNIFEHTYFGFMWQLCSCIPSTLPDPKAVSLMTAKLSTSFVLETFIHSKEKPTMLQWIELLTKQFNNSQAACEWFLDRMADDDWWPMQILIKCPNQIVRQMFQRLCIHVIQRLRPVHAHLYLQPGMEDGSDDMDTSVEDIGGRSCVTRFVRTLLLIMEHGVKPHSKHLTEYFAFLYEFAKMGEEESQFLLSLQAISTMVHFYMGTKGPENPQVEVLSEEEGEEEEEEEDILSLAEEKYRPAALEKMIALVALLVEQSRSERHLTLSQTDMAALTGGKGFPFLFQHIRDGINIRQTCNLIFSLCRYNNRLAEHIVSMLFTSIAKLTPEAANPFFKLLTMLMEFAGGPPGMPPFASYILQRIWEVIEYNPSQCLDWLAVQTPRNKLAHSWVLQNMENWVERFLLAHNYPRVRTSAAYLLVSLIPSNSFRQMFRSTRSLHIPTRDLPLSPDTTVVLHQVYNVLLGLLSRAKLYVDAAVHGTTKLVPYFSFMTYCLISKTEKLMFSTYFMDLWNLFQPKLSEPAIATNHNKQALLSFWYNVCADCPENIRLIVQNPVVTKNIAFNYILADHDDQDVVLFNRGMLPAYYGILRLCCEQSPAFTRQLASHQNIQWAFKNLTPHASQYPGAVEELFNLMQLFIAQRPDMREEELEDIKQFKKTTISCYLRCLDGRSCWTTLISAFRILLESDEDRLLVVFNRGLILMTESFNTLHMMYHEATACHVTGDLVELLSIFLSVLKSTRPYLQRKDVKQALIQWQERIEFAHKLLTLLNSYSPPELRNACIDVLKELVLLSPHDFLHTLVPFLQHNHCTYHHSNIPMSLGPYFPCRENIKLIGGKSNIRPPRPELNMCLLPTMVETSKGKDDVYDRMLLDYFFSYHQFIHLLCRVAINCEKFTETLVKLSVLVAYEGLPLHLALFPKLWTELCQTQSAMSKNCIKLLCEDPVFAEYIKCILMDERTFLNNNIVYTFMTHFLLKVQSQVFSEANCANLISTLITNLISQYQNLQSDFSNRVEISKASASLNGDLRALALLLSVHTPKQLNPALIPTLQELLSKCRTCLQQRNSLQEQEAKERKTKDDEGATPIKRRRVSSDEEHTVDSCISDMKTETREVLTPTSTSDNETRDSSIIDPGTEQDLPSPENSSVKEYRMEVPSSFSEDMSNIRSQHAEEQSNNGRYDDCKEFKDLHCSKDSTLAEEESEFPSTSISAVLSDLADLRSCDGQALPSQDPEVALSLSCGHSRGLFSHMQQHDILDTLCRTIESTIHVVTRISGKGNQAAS

Cl.O=C(CCl)N1CC(c2ccc(Br)cn2)C1
inactive: USP34 -0.16 | USP36 -0.222 | USP38 -0.0763 | USP39 -0.11 | USP4 -0.285

Reference: the supplement of paper PMC11732987, “Enantioselective OTUD7B fragment discovery through chemoproteomics screening and high-throughput optimisation” (Communications Chemistry, 2025)
